Results published in the supplement of paper PMC13380429.

Key:
[1] = tested on: Vero E6 infected with SARS-CoV-2; assay: inhibition of SARS-CoV-2 cytopathic effect; higher = more antiviral protection, active = above 15; details: 48 h
[2] = tested on: Vero E6 infected with SARS-CoV-2; assay: morphology score (similarity to uninfected cells); higher = more like uninfected cells; details: 24 h
[3] = tested on: Vero E6 infected with SARS-CoV-2; assay: SARS-CoV-2 infection rate relative to infected DMSO; higher = more infection, active = 60 or less; details: 24 h

| Compound | inhibition of SARS-CoV-2 cytopathic effect ([1]; 1 nM) | inhibition of SARS-CoV-2 cytopathic effect ([1]; 8.33 nM) | inhibition of SARS-CoV-2 cytopathic effect ([1]; 100 nM) | inhibition of SARS-CoV-2 cytopathic effect ([1]; 833.33 nM) | inhibition of SARS-CoV-2 cytopathic effect ([1]; 10000 nM) | morphology score [2] | SARS-CoV-2 infection rate [3] |
| --- | --- | --- | --- | --- | --- | --- | --- |
| CCCCC(CC)COc1ccc(-c2nc(-c3ccc(OC)cc3)nc(-c3ccc(OCC(CC)CCCC)cc3O)n2)c(O)c1 (stereo not given) [bemotrizinol] | 1.11% (inactive) | 3.46% (inactive) | 1.8% (inactive) |  |  |  |  |
| CCC(C)CCCC(=O)N[C@@H](CCN)C(=O)N[C@H](C(=O)N[C@@H](CCN)C(=O)N[C@H]1CCNC(=O)[C@H]([C@@H](C)O)NC(=O)[C@H](CCN)NC(=O)[C@H](CCN)NC(=O)[C@H](CC(C)C)NC(=O)[C@@H](CC(C)C)NC(=O)[C@H](CCN)NC1=O)[C@@H](C)O (stereo not given in full) [colistin] | 0.955% (inactive) | -0.06% (inactive) | 3.56% (inactive) | 0.76% (inactive) | -2.41% (inactive) |  |  |
| Cn1nc(-c2ccc(C(F)(F)F)cc2)nc2c(=O)n(C)c(=O)nc1-2 [walrycin-B] (0.833333 µM) |  |  |  |  |  | 0.4 | 86.5% (inactive) |
| Cc1cc(Nc2cc(C)c(C#N)c(N[C@@H](C)CCCC(C)(C)O)n2)n[nH]1 (10 µM) |  |  |  |  |  | -0.0857 | 113% (inactive) |
| C1Cc2[nH]nc(-c3nn[nH]n3)c2C1 | -1.32% (inactive) | -1.1% (inactive) | -1.82% (inactive) | -3.19% (inactive) | 2.43% (inactive) |  |  |
| CC(C)(N)c1nc(-c2ccc(OC(F)(F)F)cc2)c[nH]1 | 0.82% (inactive) | 0.2% (inactive) | 2.45% (inactive) | 1.1% (inactive) | -2.65% (inactive) |  |  |
| NCCC[C@H](N)CC(=O)N[C@H]1CNC(=O)[C@H]([C@H]2C[C@H](O)NC(N)=N2)NC(=O)/C(=C/NC(N)=O)NC(=O)[C@H](CO)NC(=O)[C@H](CO)NC1=O [viomycin] | 2.35% (inactive) | 1% (inactive) | -1.8% (inactive) |  |  |  |  |
